This note sets out measurements from PubChem BioAssay AID504467 (National Center for Advancing Translational Sciences (NCATS), 2011).

The whole screen tested about 330,000 compounds, of which about 7,700 (2.3%) were called active. Not shown: some 26% with an inconclusive outcome. The sample as a whole holds a higher share of actives than the screen did. Values without a mark were called inactive. Calls come from the whole dose curve; as a rule, active = well fitted inhibition curve with a large enough effect; inconclusive = small, poorly fitted or top-dose-only effect, or effect the other way; inactive = flat fitted curve, though single readings scatter.
% is set by controls: 0 for no effect and ±100 for the full control effect; potency is the fitted concentration of half-maximal effect.

A short description of the assay: qHTS screen for small molecules that inhibit ELG1-dependent DNA repair in human embryonic kidney (HEK293T) cells expressing luciferase-tagged ELG1. Note: nearly all actives have a fitted effect of over 55% in size. The settings on record: HEK293T ELG1-luciferase reporter, luminescence, 16 h, DNA damage induced by 5-fluorouridine; series mostly up to 46.1 µM; activity change, negative = inhibition: at the top concentration. The method, boiled down: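 Quantitative HTS, concentration-response format. 2,000 cells/well co-treated with 5-fluorouridine and compound, 16 hr in 5% CO2 at 37 °C; ONE-Glo luminescence read after 30 min.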
With `CN(CC(=O)Nc1ccc(F)cc1)CC(=O)Nc1ccc(Cl)c(S(=O)(=O)N2CCOCC2)c1`, the Potency is 18.3 µM (active). With `Cn1nccc1C(=O)N1CCCC(C(=O)c2ccc(Oc3ccccc3)cc2)C1` (stereo not given), the “activity change, negative = inhibition” value is -11%. On the same count and under the same terms, for `CN(c1ccccc1)S(=O)(=O)c1cccc(C(=O)NNC(=O)c2ccncc2)c1` the value was -1.9%. In the case of `COCCn1cnnc1SCC(=O)Nc1cccc(S(=O)(=O)N2CCCCC2)c1`, the “activity change, negative = inhibition” value was 4.22%. As for `CC(C)N(C(=O)CN1CCN(S(=O)(=O)c2ccc(Br)s2)CC1)C(C)C`, the “activity change, negative = inhibition” value is -6.18%. Turning to `COc1cccc(NC(=O)C2CCCN(c3ncnc4c3nc3n4CCCCC3)C2)c1` (stereo not given), the Potency was 14.6 µM (active). On to `CCCCC(=O)NNC(=S)NC(=O)C(c1ccccc1)c1ccccc1`, for which the “activity change, negative = inhibition” value is -4.87%. Still for that read-out and setting: in the case of `CN(CC(=O)NCC(c1ccccc1)N1CCCC1)S(=O)(=O)c1ccc(Cl)cc1` (stereo not given) it was 8.82%.

Regarding `CN1CCN(C(c2cc3cc4c(cc3[nH]c2=O)OCCO4)c2nnnn2C2CCCC2)CC1` (stereo not given), the “activity change, negative = inhibition” value is 0.478%. Same read-out and setting: in the case of `COc1ccccc1N1CCN(C(=O)c2cc(-c3ccc(Cl)c(Cl)c3)on2)CC1` it was 22.4%; in that of `O=C1C=CN2CCCC2CC1` (stereo not given), 3.43%; in that of `COc1ccc(C)cc1NC(=O)CSc1nnc2ccc(-c3ccccn3)nn12`, -10.6%. Same read-out and setting: for `O=C(OCc1cc(=O)n2ccsc2n1)C1(c2ccc(Cl)cc2)CC1` the value was -0.471%. Take `O=C(NNS(=O)(=O)c1c(F)cc(F)c(Cl)c1F)C12CC3CC(CC(C3)C1)C2`: the “activity change, negative = inhibition” value was -2.47%. As to `COc1ccc(NC(=O)NCCN2CCN(c3ccc(C)cc3)CC2)c(Cl)c1`, the “activity change, negative = inhibition” value is -0.113%. With `CCN1CCN(c2ccc(S(=O)(=O)N3CCCCC3)cc2NC(=O)c2cccc(NC(C)=O)c2)CC1`, the “activity change, negative = inhibition” value is -0.31%. Consider `CC(C)C(NC(=O)c1c(F)cccc1F)C(=O)NNC(=O)c1ccccc1` (stereo not given), for which the “activity change, negative = inhibition” value was 16.2%. In the case of `CCCSC(=S)NC1CCS(=O)(=O)C1` (stereo not given), the Potency was 23.1 µM (active). For `NC(=O)c1nsc(C(=O)N(CCCN2CCOCC2)C(C(=O)NC2CCCCC2)c2ccc(Cl)cc2)c1N` (stereo not given), the “activity change, negative = inhibition” value was 5.9%. Turning to `CN1/C(=C\C(=O)c2cccnc2Cl)C(C)(C)c2ccccc21`, the “activity change, negative = inhibition” value was 11.6%.

`CCN(CC)S(=O)(=O)c1ccc(N(C)Cc2cccc(OC)c2OC)nc1`: the Potency was 13 µM (active). For `CCOc1ccc(CN2CCCN(C)CC2)cc1`, the “activity change, negative = inhibition” value is 9.71%. Turning to `O=C(N[C@H]1C/C=C\C(c2cccc(F)c2)N(Cc2ccccc2)C(=O)C1)OCC1c2ccccc2-c2ccccc21` (stereo not given in full), the “activity change, negative = inhibition” value was -4.08%. In the case of `COC(=O)c1ccc(NC(=O)C23CC4CC(C2)CC(n2cnc(Cl)n2)(C4)C3)cc1`, the Potency was 5.8 µM (active). `O=C(COc1ccccc1F)NNC(=O)c1cc(Br)ccc1Cl`: the “activity change, negative = inhibition” value was 16.7%. `CC(=O)Nc1cccc(NC(=O)c2ccc3c(c2)CCN3S(C)(=O)=O)c1`: the “activity change, negative = inhibition” value was -20.3%.

`COc1ccc(Nc2cc(C)nc(-n3nc(C)cc3C)n2)cc1`: the “activity change, negative = inhibition” value is 9.95%. With `COc1ccc(NC(=O)C2CCC(CNC(=O)[C@@H]3Cc4ccccc4CN3)CC2)cc1` (stereo not given in full), the “activity change, negative = inhibition” value is 13.7%. With `O=C(O)c1ccccc1-c1ccccc1C(=O)Nc1cccc2ccccc12`, the “activity change, negative = inhibition” value is -3.68%. With `NC(=O)c1nsc(C(=O)N(CC(=O)NCc2ccc(F)cc2)Cc2ccco2)c1N`, the “activity change, negative = inhibition” value was 11.5%. `COc1cccc(NC(=O)CN(C)C(=O)Cc2ccc(Cl)cc2Cl)c1`: the “activity change, negative = inhibition” value was -1.46%. Take `CCOc1ccc(NC(=O)CN(C)C(=O)COc2cccc(CC)c2)cc1OCC`: the “activity change, negative = inhibition” value was 12.8%.

In the case of `CCc1cc2c(NC(Cc3ccccc3)C(=O)O)ncnc2s1` (stereo not given), the “activity change, negative = inhibition” value was 2.07%. `COc1ccc(NC(C)=O)cc1NC(=O)CN1CCN(C2c3ccccc3-c3ccccc32)CC1`: the Potency was 0.92 µM (active).

As for `CCN(CC)S(=O)(=O)c1ccc2[nH]cc(C(=O)NCCc3ccccc3)c(=O)c2c1`, the Potency is 5.8 µM (active). As to `CCCc1nc(SCC(=O)Nc2ccccc2OC)c2c(=O)n(C)c(=O)n(C)c2n1`, the Potency is 23.1 µM (active).

Take `NC(=O)c1sc2nc3c(c(-c4ccccc4)c2c1N)CCC3`: the Potency was 4.11 µM (active). Consider `O=C1c2ccccc2[C@@H]2C[C@@H](O)[C@H](Nc3ccccc3Cl)CCN12`, for which the “activity change, negative = inhibition” value was -12.1%. For `Cc1ccccc1Nc1nc(N)nc(COC(=O)CCC(=O)c2ccc(F)cc2)n1`, the “activity change, negative = inhibition” value was 16.3%. Regarding `Cn1c(=O)c2c(nc(NCc3ccccc3)n2CC(N)=O)n(C)c1=O`, the “activity change, negative = inhibition” value is -6.05%. For the compound `CCOC(=O)c1c(C)[nH]c(C)c1S(=O)(=O)N(C)CC(=O)Nc1ccccc1C`, the “activity change, negative = inhibition” value was 2.89%. On to `Oc1ccc2ccccc2c1C=Nc1ccccc1`, for which the “activity change, negative = inhibition” value is 4.96%. As to `O=C(CNC(=O)c1ccccc1Br)NCCSc1ccc(Br)cc1`, the “activity change, negative = inhibition” value was -19.1%. Turning to `C=CC[C@@H](CC(=O)N[C@@H](CO)Cc1ccccc1)C(=O)NCCOC(=O)[C@@H](CC=C)CC(=O)OC(C)(C)C`, the “activity change, negative = inhibition” value was 17.7%. Consider `COc1ccc(CCNc2nc3ccc(C)cc3n3cnnc23)cc1OC`, for which the “activity change, negative = inhibition” value was -17.1%. Consider `CCc1cccc(NC(=O)CCC(=O)O)c1`, for which the “activity change, negative = inhibition” value is 4.12%. Regarding `O=C(CCN1C(=O)c2ccccc2C1=O)Nc1ccncc1`, the “activity change, negative = inhibition” value is 0%. Regarding `CCOc1ccc(N(C)Cc2cc(=O)oc3ccc(OC)cc23)cc1`, the Potency was 16.4 µM (active). As to `CCOc1ccccc1NC(=S)NC(=O)CCc1ccccc1`, the “activity change, negative = inhibition” value was -23.7%. Turning to `Cc1ccc(C)c(S(=O)(=O)n2cnc3ccccc32)c1`, the “activity change, negative = inhibition” value was 8.47%.
